Screening results: PubChem, National Center for Advancing Translational Sciences (NCATS)
Only some compounds are listed: those with a hit (about 7.2% of all), similar ones and a draw of the others.
HEK293 tox: Cytotoxic Profiling in HEK 293 Cell Line of Diverse Libraries Using Quantitative High-Throughput Screening; 6.6% of 94,000 active; AID 1345083, 2018; Potency, µM (top dose mostly 115 µM), for the others: at the top dose activity change, negative = cytotoxicity, hits mostly inhibitors; HEK 293 viability, ATP luminescence (CellTiter-Glo), 48-72 h; note: nearly all actives have a fitted effect of over 60% in size
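ATP-coupled CellTiter-Glo luminescence served as viability read-out, recorded 10 min after reagent addition at room temperature. HEK 293 cells, 250 cells/well, had been incubated with pintool-transferred compound for 48 or 72 hr at 37 degree Celsius.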
NIH3T3 tox: Cytotoxic Profiling in NIH 3T3 Cell Line of Diverse Libraries Using Quantitative High-Throughput Screening; NIH 3T3 viability, CellTiter-Glo ATP luminescence, 48-72 h; 4.3% of 94,000 active; Potency, µM (titrated, usually from 96.7 µM), without a hit: at the top dose activity change, negative = cytotoxicity, most hits filed as inhibitors; note: nearly all actives have a fitted effect of over 55% in size
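Cytotoxicity was measured by CellTiter-Glo ATP luminescence after 48 or 72 h compound exposure at 37 °C. Mouse NIH 3T3 fibroblasts were seeded at 400 cells/well and dosed by 23 nL pin transfer.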
NPR1 antag: Natriuretic polypeptide receptor (hNpr1) antagonism - Primary qHTS | Atrial natriuretic peptide receptor 1 (Homo sapiens), P16066 | HEK293 hNpr1 GloSensor cGMP, ANP-stimulated luminescence | Potency, µM (top dose mostly 46.3 µM), for inactives: at the highest dose activity change, negative = inhibition, actives largely listed as inhibitors | 1.6% of 76,000 active | AID 1347048, 2019; calls by dose curve; note: nearly all actives have a fitted effect of over 60% in size
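HEK293 cells stably expressing human Npr1 and cGMP GloSensor pGS-40F, loaded 2 h with 2% GloSensor reagent, given compound 30 min at room temperature. Luminescence read before and 20 min after 0.1 nM hNppA.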
FLuc inh: Firefly luciferase inhibition profiling of diverse chemical library using quantitative high-throughput screening | AID 1347043, 2019 | purified P. pyralis luciferase, luminescence, biochemical | Luciferin 4-monooxygenase (Photinus pyralis), P08659 | Potency, µM (top dose mostly 115 µM), actives largely listed as inhibitors | 2.5% of 76,000 active; note: nearly all actives have a fitted effect of over 65% in size
Target sequence (P08659 whole entry, looked up): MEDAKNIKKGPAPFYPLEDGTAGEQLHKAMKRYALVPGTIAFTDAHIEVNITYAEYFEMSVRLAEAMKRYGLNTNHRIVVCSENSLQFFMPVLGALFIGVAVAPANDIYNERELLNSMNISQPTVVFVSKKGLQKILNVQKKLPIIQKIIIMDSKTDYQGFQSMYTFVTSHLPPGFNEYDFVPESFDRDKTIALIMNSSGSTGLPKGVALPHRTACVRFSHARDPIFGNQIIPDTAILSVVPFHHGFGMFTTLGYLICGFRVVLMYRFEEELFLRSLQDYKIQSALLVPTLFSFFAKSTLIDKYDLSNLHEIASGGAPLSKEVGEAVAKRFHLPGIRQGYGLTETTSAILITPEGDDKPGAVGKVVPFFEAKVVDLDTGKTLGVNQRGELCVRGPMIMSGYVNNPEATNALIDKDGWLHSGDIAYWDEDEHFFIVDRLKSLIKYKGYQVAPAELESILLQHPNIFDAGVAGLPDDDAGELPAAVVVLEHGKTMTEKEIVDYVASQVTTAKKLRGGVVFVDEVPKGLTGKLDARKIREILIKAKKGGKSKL
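Cell-free enzyme assay, 10nM P. pyralis luciferase, luciferin and ATP each at 10uM. Inhibition profiled over a 6-point titration, read as luminescence.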
SNCA viab count: GF-AFC viability counterscreen for inhibitors of alpha-synuclein gene (SNCA) expression; HEK-293-SNCA-luc viability, GF-AFC fluorescence, 24 h; Potency, µM (doses to about 57.1 µM), without a hit: at the top dose activity change, negative = cytotoxicity, hits mostly cytotoxic; 0.12% of 150,000 active;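 note: 0% = DMSO-treated cells and -100% = medium-only wells without cells; nearly all actives have a fitted effect of over 30% in size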
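Cytotoxicity counterscreen: after 24 h compound treatment of genome-edited SNCA-luciferase HEK-293 cells, live-cell protease substrate GF-AFC read by fluorescence after 30 min; activity scaled between DMSO (0%) and medium-only (-100%), curves Hill-fitted.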
SNCA expr inh: Primary qHTS assay for inhibitors of alpha-synuclein gene (SNCA) expression | HEK-293 SNCA-luciferase knock-in, luminescence, 24 h | Potency, µM (doses to about 57.2 µM), for inactives: at the top dose activity change, negative = inhibition, most hits filed as inhibitors | 0.17% of 140,000 active;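 note: plate controls were DMSO cells for no effect and cell-free wells for full effect; nearly all actives have a fitted effect of over 45% in size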
* marks the source's active call; other numbers are inactive results; i = inactive; ? = inconclusive; · = not tested or not shown; [ ] = dose if it differs, or a comment. Unless noted, calls come from the whole dose curve; as a rule, active = well fitted curve in the direction sought with a large enough effect; inconclusive = small, poorly fitted or top-dose-only effect, or another doubt; inactive = no such curve, though single readings can be large; an effect the other way counts as inactive or inconclusive. Unless noted, % is set by controls: 0 for no effect and ±100 for the full control effect; potency is the fitted concentration of half-maximal effect.

SMILES | HEK293 tox | NIH3T3 tox | NPR1 antag | FLuc inh | SNCA viab count | SNCA expr inh
COC(=O)NCCNC(=O)c1cccc(-c2ccsc2)c1 | -17%[172 µM] | -16%[138 µM] | · | · | 0%[12.5 µM] | 5%[87.6 µM]
Cc1noc(C)c1[S+](=O)([O-])NC1CCN(C(=O)c2ccc(-c3cccs3)cc2)CC1 | ? | ? | · | · | ? | -17%
O=C(NCCOc1ccccc1)c1nc2c(o1)CCN(Cc1ccsc1)CC2 | ? | ? | -11%[70.6 µM] | i | 5%[87.6 µM] | 6%[87.6 µM]
COc1ccccc1Nc1ccnc(N2CCN(C(=O)Nc3ccc(Cl)cc3)CC2)n1 | 40µM* | 40µM* | · | · | -12% | 41%
COc1cc(Cl)ccc1C(=O)NC1CCN(c2cc(-c3ccc(F)cc3)[nH]n2)CC1 | ? | 35µM* | -4% | i | 4% | -17%
Cc1ccc(-n2c(C3CCN(C(=O)COc4ccc(Cl)cc4)CC3)n[nH]c2=O)cc1 | -5% | 2.8µM* | 7% | i | -3% | -23%
Cc1cc(Cn2cc3c4c(cccc42)[C@H](CC(C)C)N[C@H](C(=O)NC2CCCC2)C3)no1 | 40µM* | 32µM* | -1%[70.6 µM] | i | -9%[87.6 µM] | -4%[87.6 µM]
CC(C)Cc1cc(C[C@@H]2C[C@H](NC3CCOCC3)C2(C)C)no1 | -12%[172 µM] | -9%[138 µM] | 5%[70.6 µM] | i | -3%[87.6 µM] | 6%[87.6 µM]
CCC(CC)NC(=O)CC1CCCN(c2cnn(CC3CC3)c(=O)c2)C1 (configuration not stated) | -10% | ? | 4% | i | 1% | -20%
Cc1nnnn1-c1cccc(-c2nc(Cc3cccs3)nn2CCO)c1 | -24% | 0% | 2% | i | -17% | -23%
O=C(NCc1cccc(F)c1)C1CCCN(c2nccc(Nc3ccccc3F)n2)C1 (configuration not stated) | ? | 28µM* | · | · | 2%[12.5 µM] | -18%
COc1cccc(-c2ccc(C(=O)N3CCC(N[S+](=O)([O-])c4cccc(C(F)(F)F)c4)CC3)cc2)c1 | 11µM* | ? | · | · | 3%[12.5 µM] | 4%
O=C(c1ccc2c(c1)OCO2)N1CCN2C(=O)NC[C@H]2C1 | -7%[230 µM] | -16%[230 µM] | 0%[70.6 µM] | i | 5%[87.6 µM] | 2%[87.6 µM]
Cc1ccc(CN2CC[C@@H]3[C@H]2C(=O)NC[C@H](CCC(=O)N2CCN(C)CC2)N3C)cc1 | -8%[172 µM] | -20%[174 µM] | 5%[70.6 µM] | i | 0%[87.6 µM] | -20%[87.6 µM]
CN(C)C(=O)c1ccc(-c2ncc3c(n2)OCCN(CC2CC2)C3=O)cc1 | i | ? | -2%[70.6 µM] | ? | -15%[87.6 µM] | 16%[87.6 µM]
O=C(Cc1ccccc1)N1CCCN(c2cc(-c3ccc(Cl)cc3)[nH]n2)CC1 | 40µM* | ? | ? | i | -12% | -13%
O=C(c1cccc(F)c1)N1CCCC(c2noc(COc3ccccc3)n2)C1 (configuration not stated) | ? | -22% | -5% | i | -8%[12.5 µM] | 7%
CN(C)C(=O)C1CCC(C(=O)N2CCC(c3nc4ncccc4[nH]3)CC2)CC1 (configuration not stated) | 2% | 1% | · | · | 4% | 9%
O=C(c1cccc2cnccc12)N1CCCC2(C=Cc3ccccc3O2)CC1 (configuration not stated) | 45µM* | ? | -23% | i | 3% | -7%
COc1ccc2c(c1)CN(Cc1ccccc1)C(=O)CCN2CC(O)Cc1ccccc1 (configuration not stated) | 79µM* | ? | · | · | · | ·
O=C(c1ccccc1F)N1CC2(Cc3ccccc3NC2=O)C1 | 1% | -6% | · | · | -1% | 51%
Cc1ccc(S(=O)(=O)N2CCOC3(CNCCOC3)C2)cc1F (configuration not stated) | 4% | -9% | 2% | i | 1% | -20%
COc1cccc(-c2cc(C(=O)N3CCC(c4ccccc4)CC3)c3cnn(C)c3n2)c1 | 35µM* | ? | · | · | · | ·
CN(Cc1ccccc1C(F)(F)F)C(=O)c1cccc(Cl)c1 | 89µM* | ? | 0%[70.6 µM] | i | 0%[87.6 µM] | -17%[87.6 µM]
CN1C[C@@H](NC(=O)c2ccccn2)C[C@H]1c1nc(-c2ccc(Cl)cc2)no1 | 89µM* | ? | 6%[70.6 µM] | 71µM* | ? | 40%[87.6 µM]
SMILES | HEK293 tox | NIH3T3 tox | NPR1 antag | FLuc inh | SNCA viab count | SNCA expr inh
O=C(NCC1CC1)C1CCCN(c2ccnc3ccnn23)C1 (configuration not stated) | 3%[172 µM] | -19%[138 µM] | · | · | -3%[87.6 µM] | 30%[87.6 µM]
O=C1NCc2ccccc2CC12CCCN2Cc1cnc2ccccc2c1 (configuration not stated) | ? | -2% | · | · | -3% | -1%
Cn1ccnc1C(=O)N1CCC(C(=O)N2CCCCCCNC(=O)CC2)CC1 | -5% | 1% | 4% | i | 1% | ?
COCC(=O)N1CCC(N2C(=O)c3c(c(C)nn3-c3ccccc3)C2C(C)C)C1 (configuration not stated) | -3% | -17% | · | · | · | ·
Cc1cc2nc3n(c(=O)c2n1CC(=O)Nc1ccc(Br)cc1F)CCCCC3 | 25µM* | ? | 0% | i | -1% | -2%
COc1ncc(-c2cc(C(=O)NCc3cccnc3)c3c(c2)N(C)CCO3)cn1 | -12%[172 µM] | 45µM* | -6%[70.6 µM] | i | 5%[87.6 µM] | 16%[87.6 µM]
COCCNC(=O)[C@H]1C[C@H](Oc2ccccc2)CN1C(=O)c1ccccc1OC | i | -9% | -13% | i | 1% | -25%
CC1=C[C@@H](CN2CCN(c3ccc(F)cc3)CC2)[C@H](C(C)C)C[C@H]1Cc1nnc(-c2cncn2C)o1 | 22µM* | ? | -2% | i | -24% | -14%
Cc1cccc(CC(=O)N2CCC(n3cc(-c4nc(-c5ccccc5)no4)nn3)CC2)c1 | -7% | i | -3% | i | ? | 24%
O=C(NCC1CC1)C1CCCN(c2nccc(Nc3ccccc3F)n2)C1 (configuration not stated) | ? | ? | · | · | -16%[12.5 µM] | 12%
NC1CCCCN(C(=O)CCn2cc(Cl)cn2)C1 (configuration not stated) | -2% | 1% | 5% | i | 5% | 13%
Cc1ccc(-c2ncc(NC(=O)Cc3ccccc3C)cn2)cc1 | ? | -12% | -16% | ? | -6% | 111%
CC(=O)NCCCC(=O)N1C2CCC1CN(c1ccc(C(F)(F)F)cc1)C2 | -29% | ? | · | · | 0% | 3%
